Measurements as given in the supplement of paper PMC10037445.
Where “and” joins values, the source holds several entries; their conditions need not be identical. Identical values can stand only once. Whole data set: some 2,900 compounds, median “NF-kB SEAP reporter activity, fold change vs agonist alone” near 0.99, cut for the highest 2% near 2.6. Shown is part of a subset that was picked to be rich in the highest values.

Tests used:
[1] = system: RAW-Dual; assay: NF-kB SEAP reporter activity, fold change vs agonist alone; cytotoxicity flag (confluency mask): not cytotoxic; higher = enhanced NF-kB activity
How it was run: (§1)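 After 50 nL of library stock was delivered by pin tool to RAW-Dual macrophages (50,000 cells/well, DMEM, 384-well plates), a PRR agonist was added 1 h later and the plates were kept at 37 °C, 5% CO2. Twenty hours later, IRF was read from supernatant by QuantiLuc luminescence and NF-κB by QuantiBlue absorbance at 620 nm. Reporter activity is stated as fold change over agonist-alone wells. Wells with IncuCyte confluency under 70% of agonist controls in both mask sets were counted as cytotoxic.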

[2] = system: RAW-Dual; assay: NF-kB SEAP reporter activity, fold change vs agonist alone; higher = enhanced NF-kB activity
How it was run: as §1

[3] = system: RAW-Dual; assay: NF-kB SEAP reporter activity, fold change vs agonist alone; cytotoxicity flag (confluency mask): cytotoxic (confluency <70% of control); higher = enhanced NF-kB activity
How it was run: as §1

[4] = agonist: ODN 1826 (TLR9) 0.5 ug/mL
[5] = agonist: Pam2CSK4 (TLR2/6) 0.1 ug/mL
[6] = agonist: Pam3CSK4 (TLR2/1) 0.1 ug/mL
[7] = library stock concentration (final ~1000-fold dilution): 10 mM, cytotoxicity flag (confluency mask): not cytotoxic, agonist: Imiquimod (TLR7) […]
[8] = library stock concentration (final ~1000-fold dilution): 10 mM, cytotoxicity flag (confluency mask): not cytotoxic, agonist: MPLA (TLR4) […]
[9] = library stock concentration (final ~1000-fold dilution): 10 mM, cytotoxicity flag (confluency mask): cytotoxic (confluency <70% of control), agonist: MPLA (TLR4) […]
[10] = library stock concentration (final ~1000-fold dilution): 10 mM, cytotoxicity flag (confluency mask): cytotoxic (confluency <70% of control), agonist: Imiquimod (TLR7) […]

**Q.** Which “NF-kB SEAP reporter activity” value ([1]; agonist: LPS (TLR4) 0.1 ug/mL) does the source give for `Cl.c1ccc2c(-c3cnn4cc(-c5ccc(N6CCNCC6)cc5)cnc34)ccnc2c1` (library stock concentration (final ~1000-fold dilution): 10 mM water) here?
**A.** 0.64

**Q.** And the “NF-kB SEAP reporter activity” value [1, 4]?
**A.** 0.253

**Q.** What about the “NF-kB SEAP reporter activity” value [1, 5] of the same compound?
**A.** 0.171

**Q.** And the “NF-kB SEAP reporter activity” value [1, 6]?
**A.** 0.354

**Q.** With `Cl.c1ccc2c(-c3cnn4cc(-c5ccc(N6CCNCC6)cc5)cnc34)ccnc2c1` as the compound, how does the “NF-kB SEAP reporter activity” value ([2]; library stock concentration (final ~1000-fold dilution): 10 mM water, cytotoxicity flag (confluency mask): not cytotoxic, agonist: Imiquimod (TLR7) […]) read?
**A.** 0.986

**Q.** What about the “NF-kB SEAP reporter activity” value ([2]; library stock concentration (final ~1000-fold dilution): 10 mM water, cytotoxicity flag (confluency mask): not cytotoxic, agonist: MPLA (TLR4) […]) of the same compound?
**A.** 0.571

**Q.** `CC(C)(C)C1NC(=O)OC2CCCC2OC/C=C/C(F)(F)c2nc3ccccc3nc2OC2CC(C(=O)NC3(C(=O)NS(=O)(=O)C4(C)CC4)CC3C(F)F)N(C2)C1=O` (stereo not given) was tested. Which “NF-kB SEAP reporter activity” value [2, 7] did it give?
**A.** 2.27

**Q.** What about the “NF-kB SEAP reporter activity” value [2, 8] of the same compound?
**A.** 2.15

**Q.** For `C=CC1CC1(NC(=O)C1CC2CN1C(=O)C(C(C)(C)C)NC(=O)OC1CC1CCCCCc1nc3ccc(OC)cc3nc1O2)C(=O)NS(=O)(=O)C1CC1` (stereo not given), which “NF-kB SEAP reporter activity” value [2, 7] is on record?
**A.** 1.3

**Q.** What about the “NF-kB SEAP reporter activity” value [2, 8] of the same compound?
**A.** 1.22

**Q.** For `C=CC1CC1(NC(=O)C1CC2CN1C(=O)C(C(C)(C)C)NC(=O)OC1CC1CCCCCc1nc3ccc(OC)cc3nc1O2)C(=O)NS(=O)(=O)C1CC1` (stereo not given) (library stock concentration (final ~1000-fold dilution): 10 mM), which “NF-kB SEAP reporter activity” value ([1]; agonist: LPS (TLR4) 0.1 ug/mL) is on record?
**A.** 1.3

**Q.** And the “NF-kB SEAP reporter activity” value [1, 4]?
**A.** 1.46

**Q.** What about the “NF-kB SEAP reporter activity” value [1, 5] of the same compound?
**A.** 0.913

**Q.** And the “NF-kB SEAP reporter activity” value [1, 6]?
**A.** 0.835

**Q.** Which “NF-kB SEAP reporter activity” value ([1]; agonist: LPS (TLR4) 0.1 ug/mL) does the source give for `CC(C)(C)C1NC(=O)OC2CCCC2OC/C=C/C(F)(F)c2nc3ccccc3nc2OC2CC(C(=O)NC3(C(=O)NS(=O)(=O)C4(C)CC4)CC3C(F)F)N(C2)C1=O` (stereo not given) (library stock concentration (final ~1000-fold dilution): 10 mM) here?
**A.** 1.29

**Q.** And the “NF-kB SEAP reporter activity” value [1, 4]?
**A.** 2.62

**Q.** What about the “NF-kB SEAP reporter activity” value [1, 5] of the same compound?
**A.** 0.986

**Q.** And the “NF-kB SEAP reporter activity” value [1, 6]?
**A.** 2.09

**Q.** Which results are given for `CC(C)=CCCC(C)(OC1OC(CO)C(O)C(O)C1O)C1CCC2(C)C1C(O)CC1C3(C)CCC(O)C(C)(C)C3C(OC3OC(CO)C(O)C(O)C3OC3OCC(O)C(O)C3O)CC12C` (stereo not given) (library stock concentration (final ~1000-fold dilution): 10 mM)?
**A.** NF-kB SEAP reporter activity ([1]; agonist: LPS (TLR4) 0.1 ug/mL): 0.93; NF-kB SEAP reporter activity [1, 4]: 1.02; NF-kB SEAP reporter activity [1, 5]: 0.792; NF-kB SEAP reporter activity [1, 6]: 0.975

**Q.** For `CC(C)=CCCC(C)(OC1OC(CO)C(O)C(O)C1O)C1CCC2(C)C1C(O)CC1C3(C)CCC(O)C(C)(C)C3C(OC3OC(CO)C(O)C(O)C3OC3OCC(O)C(O)C3O)CC12C` (stereo not given), which “NF-kB SEAP reporter activity” value [2, 7] is on record?
**A.** 0.818

**Q.** And the “NF-kB SEAP reporter activity” value [2, 8]?
**A.** 0.958

**Q.** With `CS(=O)(=O)O.Fc1ccc(C2CCNCC2COc2ccc3c(c2)OCO3)cc1` (stereo not given) as the compound, how does the “NF-kB SEAP reporter activity” value [2, 9] read?
**A.** 1.43

**Q.** How did the “NF-kB SEAP reporter activity” value ([3]; agonist: LPS (TLR4) 0.1 ug/mL) turn out when `CS(=O)(=O)O.Fc1ccc(C2CCNCC2COc2ccc3c(c2)OCO3)cc1` (stereo not given) (library stock concentration (final ~1000-fold dilution): 10 mM) was run?
**A.** 1.08

**Q.** What about the “NF-kB SEAP reporter activity” value [3, 4] of the same compound?
**A.** 0.542

**Q.** What about the “NF-kB SEAP reporter activity” value [3, 5] of the same compound?
**A.** 0.486

**Q.** And the “NF-kB SEAP reporter activity” value [3, 6]?
**A.** 0.425

**Q.** Which results are given for `Fc1ccc(Nc2nc(Nc3ccc(-c4nc5ccccc5[nH]4)cc3)nc(N3CCOCC3)n2)cc1`?
**A.** NF-kB SEAP reporter activity [2, 10]: 0.399; NF-kB SEAP reporter activity [2, 9]: 1.42

**Q.** What does the source list for `Fc1ccc(Nc2nc(Nc3ccc(-c4nc5ccccc5[nH]4)cc3)nc(N3CCOCC3)n2)cc1` (library stock concentration (final ~1000-fold dilution): 10 mM)?
**A.** NF-kB SEAP reporter activity ([3]; agonist: LPS (TLR4) 0.1 ug/mL): 0.621; NF-kB SEAP reporter activity [3, 4]: 0.452; NF-kB SEAP reporter activity [3, 5]: 0.212; NF-kB SEAP reporter activity [3, 6]: 0.25

**Q.** Which results are given for `CCC(CC)(NC(=O)C(C)C)C(=O)NC(CCCNC(=N)N)C(=O)NC1(C(=O)NC(c2ccc(F)cc2)c2ccc(F)cc2)CCCC1` (stereo not given) (library stock concentration (final ~1000-fold dilution): 10 mM)?
**A.** NF-kB SEAP reporter activity ([1]; agonist: LPS (TLR4) 0.1 ug/mL): 0.847; NF-kB SEAP reporter activity [1, 4]: 0.788; NF-kB SEAP reporter activity [1, 5]: 0.957; NF-kB SEAP reporter activity [1, 6]: 0.971

**Q.** Which results are given for `CCC(CC)(NC(=O)C(C)C)C(=O)NC(CCCNC(=N)N)C(=O)NC1(C(=O)NC(c2ccc(F)cc2)c2ccc(F)cc2)CCCC1` (stereo not given)?
**A.** NF-kB SEAP reporter activity [2, 7]: 1.08; NF-kB SEAP reporter activity [2, 8]: 0.867

**Q.** `CC/C(C)=C/CC[C@](C)(O)C1CC[C@]2(C)C3C[C@@H](O[C@@H]4O[C@H](CO)[C@@H](O)[C@H](O)[C@H]4O[C@@H]4O[C@@H](C)[C@H](O)[C@@H](O)[C@H]4O)C4C(C)(C)C(O)CC[C@]4(C)C3C[C@H](O)C12` (stereo not given in full) (library stock concentration (final ~1000-fold dilution): 10 mM) was tested. Which “NF-kB SEAP reporter activity” value ([1]; agonist: LPS (TLR4) 0.1 ug/mL) did it give?
**A.** 1.2

**Q.** What about the “NF-kB SEAP reporter activity” value [1, 4] of the same compound?
**A.** 0.992

**Q.** And the “NF-kB SEAP reporter activity” value [1, 5]?
**A.** 0.952

**Q.** And the “NF-kB SEAP reporter activity” value [1, 6]?
**A.** 1.14

**Q.** What does the source list for `CC/C(C)=C/CC[C@](C)(O)C1CC[C@]2(C)C3C[C@@H](O[C@@H]4O[C@H](CO)[C@@H](O)[C@H](O)[C@H]4O[C@@H]4O[C@@H](C)[C@H](O)[C@@H](O)[C@H]4O)C4C(C)(C)C(O)CC[C@]4(C)C3C[C@H](O)C12` (stereo not given in full)?
**A.** NF-kB SEAP reporter activity [2, 7]: 0.952; NF-kB SEAP reporter activity [2, 8]: 0.934

**Q.** How did the “NF-kB SEAP reporter activity” value ([1]; agonist: LPS (TLR4) 0.1 ug/mL) turn out when `Cc1ccccc1C(=O)N1CCc2cc(-c3nc(NC(=O)Cc4ccc5c(c4)OCO5)sc3C)ccc21` (library stock concentration (final ~1000-fold dilution): 10 mM) was run?
**A.** 1.34 and 1.45

**Q.** What about the “NF-kB SEAP reporter activity” value [1, 4] of the same compound?
**A.** 0.971 and 0.758

**Q.** What about the “NF-kB SEAP reporter activity” value [1, 5] of the same compound?
**A.** 0.716 and 0.692

**Q.** And the “NF-kB SEAP reporter activity” value [1, 6]?
**A.** 0.695 and 0.61

**Q.** Which results are given for `CCS(=O)(=O)Nc1ccc(Oc2ccc(F)cc2F)c(-c2cn(C)c(=O)c3[nH]ccc23)c1`?
**A.** NF-kB SEAP reporter activity [2, 10]: 1.54; NF-kB SEAP reporter activity [2, 9]: 2.13

**Q.** Which results are given for `CCNC(=O)c1cc2c(-c3cc(C(C)(C)O)ccc3Oc3c(C)cc(F)cc3C)cn(C)c(=O)c2[nH]1`?
**A.** NF-kB SEAP reporter activity [2, 10]: 1.4; NF-kB SEAP reporter activity [2, 9]: 1.84

**Q.** What does the source list for `CN1C(=O)C(C)(C)Oc2c(-c3cn(C)c(=O)c4[nH]ccc34)cc(S(C)(=O)=O)cc21`?
**A.** NF-kB SEAP reporter activity [2, 10]: 1.56; NF-kB SEAP reporter activity [2, 9]: 2.34

**Q.** With `CCNC(=O)c1cc2c(-c3cc(C(C)(C)O)ccc3Oc3c(C)cc(F)cc3C)cn(C)c(=O)c2[nH]1` (library stock concentration (final ~1000-fold dilution): 10 mM) as the compound, how does the “NF-kB SEAP reporter activity” value ([3]; agonist: LPS (TLR4) 0.1 ug/mL) read?
**A.** 0.903

**Q.** What about the “NF-kB SEAP reporter activity” value [3, 4] of the same compound?
**A.** 1.34

**Q.** And the “NF-kB SEAP reporter activity” value [3, 5]?
**A.** 0.318

**Q.** What about the “NF-kB SEAP reporter activity” value [3, 6] of the same compound?
**A.** 0.842

**Q.** Which “NF-kB SEAP reporter activity” value ([3]; agonist: LPS (TLR4) 0.1 ug/mL) does the source give for `CN1C(=O)C(C)(C)Oc2c(-c3cn(C)c(=O)c4[nH]ccc34)cc(S(C)(=O)=O)cc21` (library stock concentration (final ~1000-fold dilution): 10 mM) here?
**A.** 2.16

**Q.** And the “NF-kB SEAP reporter activity” value [3, 4]?
**A.** 1.73

**Q.** What about the “NF-kB SEAP reporter activity” value [3, 5] of the same compound?
**A.** 0.658

**Q.** And the “NF-kB SEAP reporter activity” value [3, 6]?
**A.** 1.99
